Source: PubChem BioAssay (NCATS)
Active and inactive are the calls of the source. Entries that show only a call come without a potency. Calls come from the whole dose curve; as a rule, active = well fitted cell-killing curve with a large enough effect; inconclusive = small, poorly fitted or top-dose-only effect; inactive = flat fitted curve, though single readings scatter.

Test: Cell Viability - LYMP1-003 - Assay at 24 hr (AID 963)
Conditions: LYMP1-003 lymphoblastoid cell viability; series mostly up to 92.2 µM
Excerpt: NIH Chemical Genomics Center [NCGC]
NIH Molecular Libraries Screening Centers Network [MLSCN]
National Institutes of Environmental Health Sciences [NIEHS]
National Toxicology Program [NTP]
We have developed a 1536-well cell-based assay for quantitative high throughput screening (qHTS) against a number of cell lines to determine in vitro cytotoxicity of small molecules. This particular assay uses a human lymphoblastoid cell line (LYMP1-003) purchased from Coriell Institute for Medical Research.
NCGC Assay Protocol Summary:
The CellTiter-Glo luminescent cell viability assay (Promega) is a homogeneous method to measure the number of viable cells in culture. The end point readout of this assay is based on quantitation of intracellular ATP, an indicator of metabolic activity, using the luciferase reaction. Luciferase catalyzes the oxidation of beetle Luciferin to oxyluciferin and light in the presence of ATP. The luminescent signal is proportional to amount of ATP present.
Using the CellTiter-Glo luminescent cell viability assay, the amount of cellular ATP was measured in the lymphoblastoid cell line with complete culture medium following compound treatment for 24 hours. The assay was performed in opaque white Kalypsys 1536-well plates. In the screen, tetraoctylammonium bromide was used as positive control. Library compounds were measured for their ability to cause acute toxicity in the cell line, as reflected by a decrease in intracellular ATP levels, in a concentration-dependent manner. […] AC50 values were determined from concentration-response data modeled with the standard Hill equation.
qHTS protocol for CellTiter Glo lymphoblastoid cellular assay
[Step] [Parameter] [Value] [Description]
1. Reagent; 5 uL; 2500 lymphoblastoid cells/well
2. Time; 5 hr; 37 C incubation
4. Controls; 23 nL; Tetraoctylammonium bromide 6.4pM to 92 uM
5. Time; 24 hr; 37 C incubation
6. Reagent; 5 uL; CellTiter Glo reagent
7. Time; 30 min; Room Temperature
8. Detection; Luminescence; Viewlux plate reader
Keywords: cell viability, cytotoxicity, lymphoblastoid cell line, luminescence, NTPHTS, NTPHTS_NCGC, NIEHS, DSSTox, MLSMR, MLSCN, NIH Roadmap, qHTS, NCGC
Potency is the fitted concentration of half-maximal effect.

SMILES	Potency
Cc1cccc([N+](=O)[O-])c1	inactive
Clc1cccc(C(Cl)(Cl)Cl)n1	inactive
CCCCOCCOP(=O)(OCCOCCCC)OCCOCCCC	inactive
COC1=CC(=O)OC(CCc2ccccc2)C1 (stereo not given)	inactive
CCCCOC(=O)c1ccccc1C(=O)OCCCC	inactive
COC1=CC(=O)O[C@@H](/C=C/c2ccc3c(c2)OCO3)C1	inactive
CC(O)CCl (stereo not given)	inactive
CCOP(=S)(OCC)Oc1ccc([N+](=O)[O-])cc1	inactive
c1ccc(N=Nc2ccccc2)cc1	inactive
c1ccc(-c2ccccc2)cc1	inactive
ClC(Cl)=C(Cl)Cl	inactive
C=C(Cl)Cl	inactive
CNC(=O)O/N=C/C(C)(C)SC	inactive
CCCCCCCC(=O)Cl	inactive
ClC(Cl)(Cl)c1ccccc1	inactive
Brc1ccccc1	inactive
C=CCc1ccc(OC)cc1	inactive
C[C@H]1CCCC(=O)CCC/C=C/c2cc(O)cc(O)c2C(=O)O1	inactive
O=C1C(Cl)=C(Cl)C(=O)C(Cl)=C1Cl	31.6 µM (active)
Cc1ccc(O)c(C)c1	inactive

SMILES	Potency
C=CCOC(C)=O	inactive
CC(C)(c1ccccc1)c1ccc(O)cc1	inactive
C=CCOC(=O)c1ccccc1N	inactive
C=CC(=C)C	inactive
Clc1nc(Cl)nc(Cl)n1	inactive
O=[N+]([O-])c1ccc(Cl)c(Cl)c1	inactive
CCOP(=S)(OCC)SCSC(C)(C)C	inactive
COP(=S)(OC)Oc1ccc([N+](=O)[O-])cc1	inactive
CCCOC(=O)c1ccccc1C(=O)OCCC	inactive
ClC(Cl)=C(c1ccc(Cl)cc1)c1ccc(Cl)cc1	inactive
Clc1ccc2ccccc2c1	inactive
Nc1ccccc1Cl	inactive
CCCC(=O)Cl	inactive
O=NN(CCO)CCO	inactive
ClC1=C(Cl)C2(Cl)C3C4CC(C5OC45)C3C1(Cl)C2(Cl)Cl (stereo not given)	25.1 µM (active)
Cc1ccc([N+](=O)[O-])cc1C	inactive
CC(C)(C)OOC(C)(C)C	inactive
C/C=C/c1ccc2c(c1)OCO2	inactive
CCC[CH2][Sn]([Cl])([Cl])[Cl]	inactive
Nc1ccc(Br)cc1	inactive
